About 770 (37%) of roughly 2,100 compounds were called active. The list shows a part of the results. Values without a mark were called inactive.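 The calls were made as follows: active = by-eye trace score of 1 for enhancers or -1 for inhibitors, so actives lie on both sides (some results past the limit were not filed as active); inactive = score 0, or 3 fluorescent, or 4 baseline rise.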
target: G protein-activated inward rectifier potassium channel 2 (Homo sapiens) + G protein-activated inward rectifier potassium channel 1 (Homo sapiens) (UniProt P48051+P48549); assay: GIRK1/2 thallium flux modulators, retest, confirmation, cell-based, HEK293 rmGlu8/hGIRK1/2, FluoZin-2 (AID 623911); conditions: HEK293 rmGlu8/hGIRK1/2, thallium flux FluoZin-2; actives lie on both sides; glutamate co-added at its EC20 level
Sequence (P48051 whole entry, looked up): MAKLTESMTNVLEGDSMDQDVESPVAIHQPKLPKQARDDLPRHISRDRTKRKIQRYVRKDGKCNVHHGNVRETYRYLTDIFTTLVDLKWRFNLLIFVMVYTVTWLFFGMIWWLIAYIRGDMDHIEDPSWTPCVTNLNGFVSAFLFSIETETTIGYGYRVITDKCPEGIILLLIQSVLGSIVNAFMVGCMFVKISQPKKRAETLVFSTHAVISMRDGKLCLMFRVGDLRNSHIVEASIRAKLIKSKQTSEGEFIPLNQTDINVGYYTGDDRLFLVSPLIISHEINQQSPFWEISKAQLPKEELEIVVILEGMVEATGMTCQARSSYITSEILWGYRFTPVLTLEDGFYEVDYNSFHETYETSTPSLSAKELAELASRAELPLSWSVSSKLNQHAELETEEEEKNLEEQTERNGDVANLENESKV
Sequence (P48549 whole entry, looked up): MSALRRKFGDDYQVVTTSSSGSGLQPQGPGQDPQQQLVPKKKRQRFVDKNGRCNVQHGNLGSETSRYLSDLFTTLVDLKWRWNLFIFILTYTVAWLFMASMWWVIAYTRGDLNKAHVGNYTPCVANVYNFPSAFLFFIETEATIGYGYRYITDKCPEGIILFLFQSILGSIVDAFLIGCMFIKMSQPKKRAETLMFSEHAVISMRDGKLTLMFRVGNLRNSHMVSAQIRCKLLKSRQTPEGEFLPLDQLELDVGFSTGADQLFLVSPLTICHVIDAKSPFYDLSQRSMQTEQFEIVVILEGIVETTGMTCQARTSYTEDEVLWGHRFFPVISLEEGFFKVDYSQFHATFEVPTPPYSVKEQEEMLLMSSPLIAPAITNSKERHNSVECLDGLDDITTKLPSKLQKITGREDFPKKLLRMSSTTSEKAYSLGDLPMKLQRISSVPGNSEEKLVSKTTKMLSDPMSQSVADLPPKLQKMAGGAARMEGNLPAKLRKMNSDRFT

Row | Compound | manual score
1 | N#CC(C#N)=C1C=C2C=C(N3CCCCC3)CCC2CC1 (stereo not given) | 3
2 | Cc1ccc(C)c2[nH]c(=O)c(CN(CCN3CCCC3)C(=O)Nc3ccc(F)cc3)cc12 | -1 (active)
3 | Cn1c(NC(=O)Cc2ccc(F)cc2)cc(=O)n(C)c1=O | 0
4 | O=C(NC(=S)Nn1cnc2c(cnn2-c2ccccc2)c1=O)c1ccc(Oc2ccccc2)cc1 | 0
5 | CCOC(=O)N1CCN(C(=O)c2oc3ccc(S(=O)(=O)N4CC(C)CC(C)C4)cc3c2C)CC1 (stereo not given) | -1 (active)
6 | COC(=O)C(C)Sc1nc2c(c(=O)n(C)c(=O)n2C)n1Cc1cccc(C)c1 (stereo not given) | 0
7 | CN(C)S(=O)(=O)c1cccc(NC(=O)COc2cccc(C#N)c2)c1 | 0
8 | O=C(Nc1ccc(O)c(-c2nc3ccccc3s2)c1)C1=COCCO1 | 0
9 | CCOc1ccc(-c2nnc(NC(=O)CCCOc3cccc(C)c3)o2)cc1 | 0
10 | CCN(C#N)c1nc(NC(C)C)nc(NC(C)C)n1 | 0
11 | CCOC(=O)c1ccccc1Nc1cn(C(C)=O)c2ccccc12 | -0.5
12 | COc1ccc2c(c1)C(C)=CC(C)(C)N2C(=O)CNCc1ccc2c(c1)OCO2 | -1 (active)
13 | CC(NC(=O)COc1ccccc1)C(=O)NC1=NCCS1 (stereo not given) | 0
14 | COC(=O)c1ccc2c(=O)n(C3CCCCC3)c(SCC#N)nc2c1 | 0
15 | O=c1c(O)c(-c2cccs2)oc2ccc(Cl)cc12 | 3
16 | Cc1cc(C(=O)CSc2nnc(-c3ccncc3)n2-c2ccccc2)c(C)n1C | 0
17 | O=C(Nc1ccc2c(c1)OCCO2)NC12CC3CC(CC(C3)C1)C2 | 1 (active)
18 | CSCSC1=C(C#N)C(c2ccc(Cl)cc2)C(C(C)=O)=C(C)N1 (stereo not given) | 0
19 | CN(C)/C=C/C(=O)/C=C/c1cn(-c2ncc(C(F)(F)F)cc2Cl)c2ccccc12 | 0
20 | Cc1ccccc1C(=O)NC(=S)NCCc1ccccc1 | 0
21 | CC1CCCN(C(C(=O)Nc2ccc3c(c2)OCO3)c2ccccc2)C1 (stereo not given) | -1 (active)
22 | O=C(CSc1nc(CCC2CCCC2)nc2ccccc12)NCc1ccc2c(c1)OCO2 | 1 (active)

Row | Compound | manual score
23 | CC(C)COn1c(=S)[nH]c2ccccc2c1=O | 1 (active)
24 | S=c1[nH]nc(CSc2nc3ccccc3s2)n1C1CCCCC1 | 0
25 | CC(C)(C)c1ccc(SCC(N)=O)cc1 | 0
26 | CCC(=O)Oc1ccc(C/C(=N\O)c2ccc(O)cc2O)o1 | 0
27 | CSc1ccc(S(=O)(=O)NCc2ccccc2Cl)cc1 | 0
28 | Clc1ccccc1-c1nn2c(COc3ccccc3)nnc2s1 | 0
29 | Cc1ccc(CC(=O)N2CCN(c3cccc(C(F)(F)F)c3)CC2)cc1 | 1 (active)
30 | O=C(Nc1nc(=O)c2ccccc2s1)c1ccc(F)cc1 | 1 (active)
31 | C=CCn1c(=S)[nH]c2ccccc2c1=O | 1 (active)
32 | Cc1oc(-c2ccccc2)nc1CS(=O)CC(=O)O (stereo not given) | 1 (active)
33 | CC(=O)c1c(N2CCCC2)[nH]c(-c2ccccc2)nc1=S | 1 (active)
34 | CCOC(=O)N1CCN(C(=O)CN(Cc2ccccc2)S(=O)(=O)c2ccc(OC)c(C)c2)CC1 | -1 (active)
35 | COc1cc2c(cc1NC(=O)COc1ccccc1OC)oc1ccccc12 | 0
36 | COc1cc(C(=S)N2CCCC2)cc(OC)c1OS(=O)(=O)c1ccc(NC(C)=O)cc1 | 0
37 | O=C(NC(=S)Nc1ccccc1N1CCOCC1)c1cccs1 | 0
38 | COc1ccc(OC)c(C2C(C(=O)c3cccs3)=C(O)C(=O)N2c2cc(C)on2)c1 (stereo not given) | 0
39 | CCCc1nnc2n1N=C(c1ccc(OC)c(OC)c1)CS2 | 0
40 | CCCn1nnc(NC(=O)COc2ccc(C3CCCCC3)cc2)n1 | 0
41 | CCc1nnc(NC(=O)CSc2nnc(C3CCCCC3)n2-c2cccc(Cl)c2)s1 | 0
42 | O=C(NC(=S)N1CCCc2ccccc21)c1ccc(Br)cc1 | 1 (active)
43 | Cc1ccc(/C=N/n2c(-c3cccs3)n[nH]c2=S)cc1 | 1 (active)
44 | CCCCNc1c2c3c(cccc3n(C)c1=O)C(=O)c1ccccc1-2 | 3

Row | Compound | manual score
45 | O=C(N1CCCCC1)N1CCN(C(=O)N(c2ccccc2)c2ccccc2)CC1 | 0
46 | COC(=O)c1ccccc1NC(=S)NC(=O)c1ccccc1 | 1 (active)
47 | O=C(O)c1oc2ccccc2c1CSc1ccccn1 | 0
48 | CCN(CC)S(=O)(=O)c1csc(C(=O)NCc2ccccc2)c1 | 0
49 | COC(=O)c1onc(C(=O)c2ccccc2)c1C(=O)OC | -1 (active)
50 | COc1ccc(Nc2nnc(Cc3ccccc3)c(=O)[nH]2)c(OC)c1 | 1 (active)
51 | CN1CCN(CC(=O)N2c3ccccc3C(C)(c3ccc(Cl)cc3)CC2(C)C)CC1 (stereo not given) | -1 (active)
52 | O=C(NC(=S)N1CCCCC1)c1cccs1 | 1 (active)
53 | Cc1cc(C)nc(Sc2ncnc3sc4c(c23)CCC4)n1 | 0
54 | CCCC1COC(Cn2cncn2)(c2ccc(C)cc2)O1 (stereo not given) | 0
55 | CCCCc1ccc(NC(=S)Nc2cccnc2)cc1 | 1 (active)
56 | O=C(NC(=S)Nc1ccc(Cl)cn1)c1cccs1 | 0.5
57 | CN(C(=S)NC(=O)CCCOc1ccc(Cl)cc1Cl)c1ccccc1 | 0
58 | Cc1cccc(NC(=S)NNC(=O)c2sccc2C)c1 | 1 (active)
59 | OC(CNCC1CCCO1)Cn1c2ccc(Br)cc2c2cc(Br)ccc21 (stereo not given) | 0
60 | C1CCC2(CC1)OCC1(CO2)COC2(CCCCC2)OC1 | 0
61 | CCCCNC(=S)NC(=O)c1ccccc1Br | 0.5
62 | Cc1ccc(C(=O)CC(=O)COc2ccc(Cl)cc2C)cc1 | 1 (active)
63 | CCCCn1c(-c2csc3c2CCCC3)n[nH]c1=S | -0.5
64 | COCCn1nnnc1C(c1ccccc1)N1CCN(c2ccccc2)CC1 (stereo not given) | 0
65 | CCOc1ccc2nc(/N=C/c3c(C)[nH]n(-c4ccccc4)c3=O)sc2c1 | 1 (active)
66 | Cc1nc(N2CCN(C(=O)COc3ccccc3)CC2)c2c(C)c(C)sc2n1 | -0.5

Row | Compound | manual score
67 | Fc1cccc2sc(Nc3nnc(-c4ccco4)o3)nc12 | 1 (active)
68 | Cc1ccc(C(=O)NC(=S)Nc2ccccc2C(F)(F)F)cc1C | 0
69 | CCC(C)c1ccc(NC(=S)Nc2ccc(OC)c(OC)c2)cc1 (stereo not given) | 1 (active)
70 | CCOc1ccc(N2C(=O)/C(=C/c3cc(OC)c(OC)c(OC)c3)N(CC(=O)OC)C2=S)cc1 | 0
71 | COC(=O)c1ccc(CSc2nnc(Nc3ccccc3OC)s2)o1 | 0
72 | CC(C)n1c(CCC(=O)O)ccc1-c1ccccc1 | 0
73 | N#C/C(=C/C=C/c1ccccc1)C(=O)Nc1ccccc1 | 0
74 | Cc1ccc(NC(=O)c2ccc(COc3ccc4c(c3)CCC4)cc2)c(C)c1 | 0
75 | Cc1ccc(S(=O)(=O)N/N=C/c2ccc(OC3CSC3)cc2)cc1 | 0
76 | Cc1cccc(C)c1NC1=NC(=S)N(c2ccc(N(C)C)cc2)C1(C)C | 0
77 | COc1ccc(CN2CCNC(=O)C2CC(=O)O)cc1OC (stereo not given) | 0
78 | Cc1ccc(C)c(NC(=S)NNC(=O)c2cc3c(s2)CCC(C)C3)c1 (stereo not given) | 1 (active)
79 | O=[n+]1cc(-c2ccccc2)n([O-])c2c1CCC2 | 0
80 | CCOc1ccc(N2C(=O)CC(SC(=NC)Nc3ccc(F)cc3)C2=O)cc1 (stereo not given) | 0
81 | Cc1cc(C)c2nc(NC(=O)c3cc(C)on3)sc2c1 | 1 (active)
82 | Cc1cc(C)n(-c2nnc(C)n2/N=C/c2ccccc2OCc2ccccc2Cl)n1 | -1 (active)
83 | CC(Nc1nc(N2CCCC2)nc2ccccc12)c1ccccc1 (stereo not given) | -1 (active)
84 | O=C(Nc1ccccc1)Nc1nccs1 | 1 (active)
85 | CCOC(=O)c1ccc(NC(=O)Nc2ccc(OC)c(OC)c2)cc1 | 0.5
86 | CCC(C(=O)OCC(=O)Nc1ccc(Cl)c(S(=O)(=O)N(C)C)c1)c1ccccc1 (stereo not given) | 1 (active)
87 | O=C(Nc1ccccc1C(=O)N/N=C/c1ccco1)c1ccccc1 | 0.5
88 | Fc1ccc2nc(Nc3nc4c(F)cc(F)cc4s3)sc2c1 | 0

Row | Compound | manual score
89 | CC1CN(C2CC(C)(C)NC(C)(C)C2)CCC1=O (stereo not given) | 0
90 | Cc1cc(C)c2[nH]c(=S)cc(C)c2c1 | 1 (active)
91 | CC(C)N(C(=O)CN(C#N)c1nc(N(C)C)nc(N(C)C)n1)c1ccccc1 | 0
92 | CCOc1[nH]n(-c2ccc(Cl)cc2)c(=O)c1C=Nc1ccc(Cl)cc1 | 0
93 | CCOC(=O)C1=NN(C(=O)c2ccccc2)C(O)(c2ccc(C)cc2)C1 (stereo not given) | 1 (active)
94 | COC(=O)c1ccc(NC(=O)C23CC4CC(C2)CC(n2cncn2)(C4)C3)cc1 | 0
95 | COc1ccc(N/C(C)=C2/C(=O)C(=O)N(CCO)C2c2ccc(Br)cc2)cc1 (stereo not given) | 0
96 | S=C(Nc1cccc(Cl)c1)Nc1ccccc1Oc1ccccc1 | 1 (active)
97 | Cc1ccccc1/C=c1\s/c(=C\C(=O)C(C)(C)C)[nH]c1=O | 0
98 | Cn1c(=O)c(NCCO)c2c3c(cccc31)C(=O)c1ccccc1-2 | 3
99 | CC(C)n1c(-c2ccc(C(C)(C)C)cc2)n[nH]c1=S | 0
100 | CCCCC(=O)Nc1ncc2c(n1)CC(C)(C)CC2=O | 0
101 | O=c1c2ccccc2[nH]c(=S)n1C1CCCCC1 | 0
102 | CCCCN(C)C1=CC2=CC(=C(C#N)C#N)CCC2CC1 (stereo not given) | 3
103 | O=C(O)C1C2C=CC3(CN(C4CCCC4)C(=O)C13)O2 (stereo not given) | 0
104 | CCOc1ccc(-n2c(SC(C)C(=O)OC)nc3c(c2=O)SCC3)cc1 (stereo not given) | -1 (active)
105 | CC(Oc1ccc(Cl)cc1Cl)C(=O)NC(=S)N1CCc2ccccc21 (stereo not given) | 1 (active)
106 | Cc1ccc(CSc2nc3ccncc3[nH]2)cc1 | 0
107 | C=C(C)C1CC=C(C)/C(=N/NC(=O)COc2ccc(C)cc2)C1 (stereo not given) | 0
108 | Cc1ccccc1C(=O)NC(=S)Nc1sc2c(c1C#N)CCCC2 | 0
109 | COc1ccc(OC)c(Nc2cc(-c3ccccc3)nc(N)n2)c1 | -0.5
110 | CCNC(=O)NC(=O)COC(=O)CCCSc1nc2ccccc2[nH]1 | 0

Reference: PubChem BioAssay AID623911 (Vanderbilt High Throughput Screening Facility, 2012)
